The sample as a whole holds a higher share of hits than the screen did.
KDM5B inh – KDM5B demethylase inhibition; KDM5B demethylase, FDH-coupled NADH fluorescence (FDH is formaldehyde dehydrogenase); Potency, µM (top dose mostly 57.7 µM), actives largely listed as inhibitors; 220,000 tested, 2.6% active; AID 1347165; active = well fitted inhibition curve with a large enough effect; also: nearly all actives have a fitted effect of over 70% in size
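Here, H3K4me3 peptide (12.5 µM in substrate mix) is demethylated by KDM5BΔAP, 200 nM final, after 10 min compound exposure. Formaldehyde product is coupled through FDH (0.25 U/mL in mix) to NADH fluorescence; 30-min ΔRFU feeds dose-response curves.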
Hits are given with their value; - = inactive.

SMILES | KDM5B inh
COC(=O)c1cc(-c2ccccn2)nc2ccccc12 | -
COC[C@@H]1CN(C(=O)c2cc(C)oc2C)C[C@H]1c1nc(C)no1 | -
COc1ccc(-c2nc(C3CC3)nc3c2CCN(CCC(C)C)CC3)cc1 | 79µM
O=C1CC(c2noc(-c3ccc(OC(F)(F)F)cc3)n2)CN1c1ccc(F)cc1 (configuration not stated) | -
CC(C)c1cc(NCc2csc(-c3ncccn3)n2)n2nccc2n1 | -
CC(C)c1noc(-c2ccccc2OCC(=O)Nc2ccccc2[N+](=O)[O-])n1 | -
COc1ccc(C(=O)N2CCN(c3nc4c(OC)cccc4s3)CC2)cc1OC | -
COc1ccc2[nH]c(=O)c(CCC(=O)N(C)CCc3ccccc3)cc2c1 | 28µM
CCc1ccc2nc(NC(=O)Cn3nc(C)c4ccccc4c3=O)sc2c1 | -
Clc1cc(NCCOc2ccccc2)n2nccc2n1 | -
COC[C@H]1CCCN1Cc1nc(C2(O)CCN(C(C)C)CC2)cs1 | -
Cc1cc(CNc2ccc(-c3nc(CCCc4ccccc4)no3)cn2)no1 | 28µM
CCn1nc(C(=O)Nc2nc(-c3ccc(OC)c(OC)c3)cs2)c2ccccc2c1=O | -
Cc1c(C)n(CCO)c2ncn3nc(CSc4nc5ccccc5o4)nc3c12 | -
COc1ccc(CNC(=O)N2CCCCCC2CN2CCOCC2)cc1 (configuration not stated) | -
CCC(=O)C1=C(c2ccc3c(c2)CCCC3)N(C(=O)CC)n2c(CC)nnc2S1 | -
O=C(Cc1c[nH]c2ncc(-c3cccnc3)cc12)Nc1ccccc1 | -
COc1ccc(NC(=O)Cn2c(C)cc3ccccc32)cc1 | -
COc1cc(C2C3=C(CCCC3=O)Nc3c(C#N)cnn32)cc(OC)c1O (configuration not stated) | -
CN(C(=O)c1cnc(N2CCOCC2)c2ccccc12)c1ccccc1Cl | -
Cc1nn2c(c1-c1ccccc1C(C)C)N(CCC(C)C)CCC2 | 17.8µM
Cc1oc2c(c1C(=O)N(C)C)CN(S(=O)(=O)c1ccccc1)CC2 | -
O=C(c1cccc2[nH]ccc12)N1CCC(n2cc(-c3nc(-c4ccccc4)no3)nn2)CC1 | 28µM
COc1ccc(OC)c(/C=C2\N=C(SC)SC2=O)c1 | -
O=C(NC1CCc2ccccc21)c1ccc2ccccc2n1 (configuration not stated) | -
SMILES | KDM5B inh
CC(C)c1ccc(CN2CCC3(CC2)COCCN3C(=O)OCc2ccccc2)cc1 | -
CC(C)(C)CC(=O)NCc1cccnc1Oc1cccc(C(F)(F)F)c1 | -
CCn1c(C)cc(-c2csc(NCc3ccccc3OC)n2)c1C | -
Cc1cc(C[C@@H]2COC[C@@H]2NC(=O)c2ccc(CSc3ncccn3)o2)on1 | -
Cc1ccc(S(=O)(=O)Oc2ccc3oc(=O)c(-c4ccccc4)c(C)c3c2)cc1 | -
O=C(CCC1CCCC1)NCCc1noc(C2CC2)n1 | -
O=C(c1cccnc1N1CC2CC(C1)[C@H]1CCCC(=O)N1C2)N1CCN(c2ccc(Cl)cc2)CC1 (some centres not stated) | -
C[C@@H](NC(=O)Cc1ccccc1)c1onc(-c2cccnc2)c1C(=O)O | -
CCOc1ccc(C(C)NC(=O)c2cc(C)ccc2C)cc1OCC (configuration not stated) | -
O=C(Nc1ccc(C23CC4CC(CC(C4)C2)C3)cc1)c1cccc(Cl)c1 | -
CC(=O)Nc1ccc(-c2csc(NC3CC3)n2)cc1 | -
Cc1nn2c(c1-c1ccccc1C(C)C)N(Cc1ccc(C(=O)O)cc1)CCC2 | -
Cc1nc(N2CCC(NC(=O)c3ccc(F)cc3)CC2)cc(C(F)(F)F)n1 | -
O=C(NCc1ccc(Cl)nc1)c1cnn2c1CN(C(=O)c1ccccc1)CC2 | -
COc1cccc(-c2ccc(COc3ccc4c(cnn4CCC(=O)O)c3)cc2)c1F | -
CCOc1ccccc1-n1nnnc1SCc1nc2ccccc2[nH]1 | -
Cc1noc(C)c1-c1cc2cc(CN(C)C)oc2c(Nc2ccn(C)n2)n1 | -
COc1ccc(CNCC(=O)O)cc1 | -
COc1ccc(CN2CCNc3cnc(OCc4cccnc4)cc3C2)cc1O | -
Cc1nn(C(=O)CCCC(=O)N2CCC(Cc3nncn3C(C)C)CC2)c2ccccc12 | -
CCc1noc(-c2ccn3c(CNC(=O)c4ccoc4)nnc3c2)n1 | 28µM
Cc1nn(C)cc1CN(C)C(=O)CCn1nc(C(F)(F)F)c(Br)c1C | -
COc1ccccc1CCC(=O)N1CCC(n2nccc2NC(=O)CC(C)C)CC1 | -
O=C(Cc1ccccc1)N(Cc1cccc2[nH]ccc12)C1CC1 | -
O=C(N1CCCC1)C1(CCO)CCN(c2ncccn2)C1 (configuration not stated) | 28µM
SMILES | KDM5B inh
COc1ccc2nc3n(c2c1)[C@@H](CNC(=O)C1CCOCC1)COC3 | 40µM
CC1(C)CC(=O)C2=C(C1)NC(Nc1nc3ccccc3o1)=NC2c1ccc(F)cc1 (configuration not stated) | -
Cc1cc(C(=O)NCC2CC2)c2c(C3CCNCC3)noc2n1 | -
COc1ccccc1NC(=O)c1cc2ccc(O)cc2oc1=O | -
O=[N+]([O-])c1cc(S(=O)(=O)Nc2ccc(Cl)cc2)ccc1N/N=C/c1ccsc1 | -
Cc1cc(-c2cc3c(cn2)CN(Cc2cccs2)CCN3)ccn1 | -
O=C(CC1C(=O)Nc2nc(SCc3ccccc3)nn21)Nc1cccc(C(F)(F)F)c1 (configuration not stated) | -
COc1ccc(Nc2cc3c(nc2OC)nc(CCc2ccccc2)n3C)cn1 | 18µM
CC1(C)CC1(CNC1CCN(c2ccc(C(=O)NCCN3CCOCC3)cc2)CC1)c1ccccc1 (configuration not stated) | -
Cc1cc(NC(=O)CSc2nnnn2-c2ccc(C)c(C)c2)n(-c2ccccc2)n1 | -
O=C1Nc2ccc(Br)cc2C(=O)N2CCN(C(=O)C3CCNCC3)C[C@H]12 | -
Nc1nn(Cc2c(F)cccc2Cl)cc1Cl | -
c1ccc(CNCCN2CCCC2)cc1 | -
COc1ccc(C(=O)Oc2ccccc2OC)cc1Br | -
CCOC(=O)C(C#N)C(c1ccco1)c1ccccc1OC (configuration not stated) | -
Cc1cc(C(=O)OCC(=O)NC(=O)NC(C)C)c2ccccc2n1 | -
COc1ccc(-c2ccc3c(c2)C(=O)N2CC[C@H](NC(=O)CCC(=O)O)[C@H]2C(=O)N3)cc1 | 20µM
CCC(C(=O)Nc1ccc(C(C)=O)cc1)n1c(=O)c(-c2ccccc2NC(C)=O)nc2ccccc21 (configuration not stated) | -
CC1(CCCCN2CCOCC2)COc2ccc(C(=O)NCc3ccco3)cc2N1 (configuration not stated) | 35µM
Cc1ccc(-c2nnn(CC(O)COc3cc(C)ccc3C)n2)cc1 (configuration not stated) | -
COc1ccc(-c2noc(-c3nc(-c4ccccc4OC)no3)n2)cc1OC | -
O=C(Cc1cccs1)N1CCC(Oc2ccccc2)C1 (configuration not stated) | -
CCn1nc(C)c(-c2cc(C(=O)NCCc3noc(-c4ccccc4)n3)no2)c1C | -
O=C(Nc1ccc(Cc2nc3ccccc3s2)cc1)C1CC=CCC1 (configuration not stated) | -

Screening data from PubChem BioAssay.
